This note sets out measurements from PubChem BioAssay (NCATS).

Inconclusive results are not listed. The source made the active and inactive calls. Calls come from the whole dose curve; as a rule, active = well fitted inhibition curve with a large enough effect; inconclusive = small, poorly fitted or top-dose-only effect; inactive = flat fitted curve, though single readings scatter.

What all share (experiment): qHTS profiling for inhibitors of Plasmodium falciparum proliferation (AID 504749); note: nearly all actives have a fitted effect of over 60% in size
Conditions in all cases: P. falciparum in erythrocytes, SYBR Green DNA, 72 h; series mostly up to 28.7 µM
Background: Quantitative high-throughput screening tests each substance at several concentrations.

The subject of one experiment is CP252. A digest of the protocol: (§1)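 P. falciparum-infected erythrocytes (0.3% parasitemia, 2.5% hematocrit) incubated with compound 72 h at 37 C, 5% CO2. Parasite DNA detected by SYBR Green after lysis, overnight at room temperature; normalised to 0.29 uM artemisinin and DMSO.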
The subject of another experiment is CP256. An outline of the steps: as §1
Another experiment deals with CP260. A digest of the protocol: as §1
The test system of a further experiment is CP262. An outline of the steps: as §1
Another experiment concerns CP265. A digest of the protocol:
as §1

Another experiment relates to CP266. A digest of the protocol:
as §1

Another experiment concerns CP268. A digest of the protocol: as §1
A further experiment has as its system CP269. An outline of the steps:
as §1

The subject of a further experiment is CP286. A digest of the protocol:
as §1

For the next experiment, the system named is CP291. An outline of the steps: as §1
A further experiment deals with CP297. A digest of the protocol: as §1
A further experiment has as its system CP305. An outline of the steps:
as §1

In another experiment the test system is CP315. An outline of the steps:
as §1

For another experiment, the system named is CP325. An outline of the steps:
as §1

For the next experiment, the system named is CP329. An outline of the steps:
as §1

Another experiment deals with CP335. An outline of the steps: as §1
In another experiment the test system is DFO2036. A digest of the protocol:
as §1

The subject of a further experiment is DIV14. An outline of the steps: as §1
The test system of a further experiment is DIV17. A digest of the protocol: as §1
For a further experiment, the system named is DIV30. An outline of the steps:
as §1
Potency is the fitted concentration of half-maximal effect.

In the case of `Cc1nnc(SCC2=C(C(=O)O)N3C(=O)[C@@H](NC(=O)Cn4cnnn4)[C@H]3SC2)s1`, the Potency result in the experiment with CP252, with CP256, in the experiment with CP260, with CP262, in the experiment on CP265 and in the experiment with CP266 was “inactive” in each case. Besides, the Potency result with CP268, in the experiment on CP269, in the experiment on CP286, in the experiment with CP291, with CP297 and with CP305 was “inactive” throughout. Besides, the Potency entry in the experiment with CP315, in the experiment on CP325, with CP329, in the experiment with CP335, with DFO2036 and with DIV14 was “inactive” each time. The Potency entry in the experiment with DIV17 and in the experiment with DIV30 was “inactive” each time.

`O=C(O)CP(=O)(O)O`: the Potency entry with CP252, with CP256, with CP260, with CP262, in the experiment on CP265 and in the experiment with CP266 was “inactive” in each case. Moreover, the Potency result with CP268, with CP269, in the experiment on CP286, in the experiment on CP291, in the experiment with CP297 and with CP305 was “inactive” throughout. The Potency entry in the experiment on CP315, in the experiment with CP325, with CP329, in the experiment with CP335, in the experiment on DFO2036 and in the experiment with DIV14 was “inactive” each time. For the same molecule, the Potency result in the experiment with DIV17 and in the experiment with DIV30 was “inactive” throughout.

`C[N+](C)(C)CCOC(=O)CCC(=O)OCC[N+](C)(C)C`: the Potency entry with CP252, in the experiment with CP256, with CP260, in the experiment with CP262, in the experiment on CP265 and in the experiment on CP266 was “inactive” each time. Also, the Potency entry in the experiment with CP268, in the experiment on CP269, in the experiment on CP286, with CP291, in the experiment with CP297 and in the experiment with CP305 was “inactive” in each case. For the same molecule, the Potency result in the experiment with CP315, in the experiment on CP325, in the experiment with CP329, in the experiment on CP335, with DFO2036 and with DIV14 was “inactive” in each case. For the same molecule, the Potency entry in the experiment on DIV17 and with DIV30 was “inactive” in each case.

For the molecule `NS(=O)(=O)c1cc2c(cc1Cl)NC(C1CC3C=CC1C3)NS2(=O)=O` (stereo not given), the Potency result in the experiment with CP252, with CP256, in the experiment on CP260, in the experiment with CP262, in the experiment with CP265 and in the experiment with CP266 was “inactive” in each case. Moreover, the Potency entry in the experiment on CP268, with CP269, in the experiment on CP286, with CP291, in the experiment with CP297 and in the experiment with CP305 was “inactive” in each case. Further, the Potency entry in the experiment with CP315, in the experiment with CP325, with CP329, in the experiment on CP335, in the experiment with DFO2036 and in the experiment on DIV14 was “inactive” each time. Further, the Potency result in the experiment with DIV17 and in the experiment on DIV30 was “inactive” throughout.

On to `C[N+](C)(C)CCCCCCCCCC[N+](C)(C)C`, for which the Potency with CP252 was 3.98 µM (active); in the experiment with CP256, 2.51 µM (active); in the experiment with CP260, 2.24 µM (active); in the experiment on CP262, 1.69 µM (active); in the experiment on CP265 it was 2.82 µM (active); in the experiment on CP266, 4.78 µM (active). In addition, the Potency is 4.78 µM (active) with CP268; 3.38 µM (active) with CP269; 4.47 µM (active) in the experiment on CP286; 3.38 µM (active) in the experiment with CP291; 4.78 µM (active) in the experiment on CP297; 4.26 µM (active) in the experiment with CP305. Moreover, the Potency is 4.26 µM (active) with CP315; 3.38 µM (active) with CP325; 3.38 µM (active) with CP329; 1.9 µM (active) in the experiment with CP335; 4.47 µM (active) with DFO2036; 1.07 µM (active) in the experiment with DIV14. Also, the Potency was 1.69 µM (active) in the experiment with DIV17 and 4.26 µM (active) in the experiment on DIV30.

For `CSc1ccc(C(=O)c2[nH]c(=O)[nH]c2C)cc1`, the Potency result in the experiment with CP252, in the experiment with CP256, in the experiment with CP260, in the experiment with CP262, with CP265 and in the experiment with CP266 was “inactive” in each case. Moreover, the Potency result with CP268, in the experiment with CP269, in the experiment on CP286, in the experiment with CP291, in the experiment with CP297 and in the experiment on CP305 was “inactive” throughout. Also, the Potency entry with CP315, with CP325, in the experiment on CP329, in the experiment on CP335, with DFO2036 and with DIV14 was “inactive” throughout. Further, the Potency result with DIV17 and with DIV30 was “inactive” each time.

As for `CN(C)C(=O)Oc1ccc[n+](C)c1`, the Potency result in the experiment with CP252, in the experiment on CP256, in the experiment with CP260, with CP262, in the experiment on CP265 and in the experiment with CP266 was “inactive” throughout. Moreover, the Potency entry in the experiment on CP268, with CP269, in the experiment on CP286, with CP291, in the experiment on CP297 and with CP305 was “inactive” throughout. Further, the Potency result with CP315, in the experiment on CP325, in the experiment with CP329, with CP335, in the experiment with DFO2036 and in the experiment on DIV14 was “inactive” throughout. Moreover, the Potency entry with DIV17 and in the experiment on DIV30 was “inactive” each time.

For `NC(=O)N1c2ccccc2C=Cc2ccccc21`, the Potency result in the experiment with CP252, in the experiment with CP256, in the experiment on CP260, with CP262, with CP265 and with CP266 was “inactive” in each case. For the same molecule, the Potency result with CP268, with CP269, in the experiment on CP286, in the experiment on CP291, with CP297 and in the experiment on CP305 was “inactive” each time. The Potency result in the experiment with CP315, in the experiment on CP325, with CP329, in the experiment on CP335, in the experiment with DFO2036 and in the experiment with DIV14 was “inactive” each time. For the same molecule, the Potency result with DIV17 and in the experiment with DIV30 was “inactive” throughout.

`Cc1cc(C)c(/C=C2\C(=O)Nc3ccccc32)[nH]1`: the Potency result in the experiment on CP252, with CP256, in the experiment on CP260, in the experiment with CP262, in the experiment with CP265 and in the experiment with CP266 was “inactive” each time. In addition, the Potency entry in the experiment on CP268, in the experiment on CP269, with CP286, in the experiment with CP291, with CP297 and in the experiment with CP305 was “inactive” in each case. Besides, the Potency entry in the experiment with CP315, with CP325, in the experiment on CP329, in the experiment on CP335, in the experiment with DFO2036 and in the experiment on DIV14 was “inactive” in each case. For the same molecule, the Potency result in the experiment with DIV17 and in the experiment with DIV30 was “inactive” each time.

Take `CC(C)(Oc1ccc(CCNC(=O)c2ccc(Cl)cc2)cc1)C(=O)O`: the Potency result in the experiment on CP252, with CP256, in the experiment on CP260, with CP262, with CP265 and with CP266 was “inactive” each time. For the same molecule, the Potency entry in the experiment with CP268, in the experiment with CP269, with CP286, in the experiment with CP291, with CP297 and in the experiment with CP305 was “inactive” throughout. For the same molecule, the Potency result in the experiment with CP315, in the experiment with CP325, in the experiment on CP329, in the experiment on CP335, in the experiment on DFO2036 and in the experiment with DIV14 was “inactive” throughout. The Potency result in the experiment with DIV17 and in the experiment on DIV30 was “inactive” throughout.

Regarding `COC(=O)C1=C(C)NC(C)=C(C(=O)OC(C)(C)CN(C)CCC(c2ccccc2)c2ccccc2)C1c1cccc([N+](=O)[O-])c1` (stereo not given), the Potency in the experiment on CP252 is 3.55 µM (active); in the experiment with CP256 it was 2.82 µM (active); in the experiment on CP260, 2.24 µM (active); with CP262, 4.26 µM (active); in the experiment with CP265, 3.55 µM (active); in the experiment on CP266, 6.75 µM (active). Besides, the Potency in the experiment on CP268 was 7.57 µM (active); in the experiment on CP269, 4.26 µM (active); in the experiment on CP286, 2.51 µM (active); in the experiment on CP291, 3.79 µM (active); in the experiment on CP297 it was 3.79 µM (active); in the experiment with CP305, 5.36 µM (active). For the same molecule, the Potency is 4.26 µM (active) with CP315; 6.01 µM (active) in the experiment on CP325; 3.79 µM (active) in the experiment on CP329; 1.51 µM (active) in the experiment with CP335; 3.55 µM (active) in the experiment on DFO2036; 3.79 µM (active) in the experiment on DIV14. Further, the Potency is 3.38 µM (active) in the experiment on DIV17 and 4.78 µM (active) in the experiment on DIV30.

For `CCN(CC)CC(=O)Nc1c(C)cccc1C`, the Potency entry in the experiment on CP252, in the experiment on CP256, with CP260, in the experiment with CP262, with CP265 and with CP266 was “inactive” throughout. Moreover, the Potency entry with CP268, in the experiment with CP269, with CP286, with CP291, in the experiment with CP297 and with CP305 was “inactive” throughout. In addition, the Potency result in the experiment on CP315, with CP325, in the experiment with CP329, in the experiment with CP335, in the experiment on DFO2036 and with DIV14 was “inactive” throughout. Moreover, the Potency result with DIV17 and in the experiment on DIV30 was “inactive” each time.

As to `O=c1[nH]c(=O)n([C@H]2C[C@H](O)[C@@H](CO)O2)cc1Br`, the Potency entry in the experiment on CP252, in the experiment with CP256, in the experiment on CP260, in the experiment with CP262, with CP265 and in the experiment on CP266 was “inactive” throughout. The Potency entry in the experiment on CP268, with CP269, with CP286, with CP291, in the experiment with CP297 and with CP305 was “inactive” in each case. Moreover, the Potency entry in the experiment on CP315, with CP325, with CP329, in the experiment on CP335, with DFO2036 and in the experiment with DIV14 was “inactive” throughout. Also, the Potency entry in the experiment on DIV17 and in the experiment with DIV30 was “inactive” each time.
